# LMP1 NFkB inh: inhibitors of Epstein-Barr LMP1-induced NF-kappaB reporter. LMP1-induced NF-kappaB luciferase reporter cells, luminescence. inhibition, % at 12.5 µM. hit rate 0.69% among 350,000; in the data active = inhibition above about 41%; inconclusive = no clear call, values can overlap the other calls;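 also: 0% = neutral control wells and 100% = reference inhibitor control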
# PAX8 reporter: PAX8 transcriptional activity inhibition; AID 652154; RMG-I TPO-luciferase reporter, SteadyGlo, 24 h; inhibition, % at 12.6 µM; hit rate 1.2% among 360,000;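 active = mean replicate inhibition at least 60% with every replicate also reaching 60%; inconclusive = only one of the two criteria is met; inactive = mean below 60% and not all replicates reaching 60%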;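 also: luciferase light reporting Pax8 driven TPO promoter activity; plate controls were median of neutral control wells for no effect and mitoxantrone controls for full effect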
# HIF-2a block: inhibitors of HIF-2a; 786-0 RCC cells HIF-2a reporter, luciferase luminescence, overnight; inhibition, % at 18.8 µM; hit rate 0.72% among 360,000;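 active = inhibition of the luminescence signal of 40% or more relative to plate controls, in a single-dose primary screen at 18.75 µM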
# Shn3 3UTR inh: inhibitors of Schnurri-3 3'UTR reporter in osteoblasts; hit rate 0.52% among 360,000; inhibition, % at 12.5 µM; Clone20 osteoblast Shn3 3'UTR firefly luciferase, 24 h; AID 588674;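 active = mean inhibition of at least 75% with every replicate also reaching 75%; inconclusive = mean inhibition at least 75% but some replicate below; inactive = mean inhibition below 75%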;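 also: 0% = median of neutral control wells and 100% = pilot-screen positive control compound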
# Peg3 prom inh: inhibitors of Peg3 promoter | HeLa PEG-Prom luciferase reporter, luminescence, overnight | inhibition, % at 20 µM | hit rate 1.7% among 360,000 | AID 588405;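 active = inhibition of at least 50% at 20 µM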
# TRPM1 prom inh: reduces MITF-dependent TRPM1 promoter luciferase signal | inhibition, % at 12.5 µM | SK-MEL-5 TRPM1 promoter luciferase, 24 h | hit rate 0.83% among 330,000 | AID 488899;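 active = mean inhibition across replicates of 60% or more, whatever share of single replicates reaches that level; inconclusive = some that reach 60%, reason not given; inactive = mean inhibition across replicates below 60%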
# The depositor's hits bear a star; ? = inconclusive; nt = no result shown; ! = a repeat was not active. A selection: hits, their analogues and other compounds. The true share with any hit is near 2.8%.
SMILES,LMP1 NFkB inh,PAX8 reporter,HIF-2a block,Shn3 3UTR inh,Peg3 prom inh,TRPM1 prom inh
C[C@@H]1CN([C@@H](C)CO)C(=O)c2cc(NC(=O)Nc3ccc(C(F)(F)F)cc3)ccc2O[C@@H](C)CCCCO[C@@H]1CN(C)S(=O)(=O)c1cn(C)cn1,nt,-9,nt,nt,nt,nt
COCCNC(=O)C[C@@H]1CC[C@H]2[C@H](COc3ccc(NC(=O)Nc4ccccc4)cc3C(=O)N2C)O1,nt,9,nt,nt,nt,nt
COc1ccc(/C=C/C(=O)c2ccc([N+](=O)[O-])o2)cc1,-51,31,-19,50,101*,nt
CCN1CCN(c2cc(SC(C)C)nc(-c3ccc(OC)cc3)n2)CC1,-10,nt,8,-22,53*,-3
Nc1c(Cl)ncnc1N/N=C/c1ccccn1,nt,67*,nt,nt,nt,nt
C[C@@H]1CCCCO[C@H](CN(C)Cc2ccc(C(F)(F)F)cc2)[C@H](C)CN([C@@H](C)CO)C(=O)c2cc(NC(=O)Cc3ccccc3)ccc2O1,-5,65*!,-30,15,50*,nt
Cc1cc(Oc2nc3ccccn3c(=O)c2/C=C(\C#N)C(=O)NC2CCS(=O)(=O)C2)ccc1Cl (stereo not given),16,12,-8,8,66*,16
Cc1cc(C(=O)COC(=O)c2ccc[nH]c2=O)c(C)n1-c1ccccc1F,17,-62,45*,14,-57,7
O=C(C1CCCC1)N1CC[C@@H]2[C@H](CO)Nc3ccc(C4=CCCCC4)cc3[C@@H]21,nt,90*,nt,nt,nt,nt
CC(=O)NNc1nc(-c2ccccc2)c2cc(Cl)ccc2n1,-1,nt,19,13,2,nt
C[C@H](CO)N1C[C@H](C)[C@@H](CN(C)Cc2ccc(C(F)(F)F)cc2)Oc2ccc(NC(=O)Cc3ccccc3)cc2CC1=O,nt,52,nt,nt,nt,nt
CN1CCN(c2cc(-c3cc(O)c4ncccc4c3)ccn2)CC1,22,14,17,36,41,50
C[C@@H]1CN([C@H](C)CO)C(=O)c2cc(NC(=O)c3ccncc3)ccc2O[C@@H]1CN(C)CC1CCCCC1,nt,1,nt,nt,nt,nt
CO[C@@H]1CN(C)C(=O)c2ccc(NC(C)=O)cc2OC[C@H](C)N(C(=O)c2ccccc2)C[C@H]1C,nt,-18,nt,nt,nt,nt
Cc1ccc(NC(=O)c2ccc(N/N=C/c3cccc(O)c3)c([N+](=O)[O-])c2)cc1,-26,nt,-12,-1,67*,78*
COc1cc2c(cc1OC)C(c1ccc(-c3ccc(Cl)c(Cl)c3)o1)=NCC2,13,nt,2,68,85*,38
O=C(C[C@@H]1C[C@@H]2c3cc(NS(=O)(=O)c4ccc(F)cc4)ccc3O[C@@H]2[C@H](CO)O1)NCc1ccc(-c2ccccc2)cc1,nt,68*,nt,nt,nt,nt
COCC(=O)Nc1ccc2c(c1)C(=O)N(C)C[C@@H](OC)[C@@H](C)CN(C(=O)Cc1ccccn1)[C@H](C)CO2,nt,-19,nt,nt,nt,nt
COc1ccc(-c2cnc3c(c2)C(=O)N([C@@H](C)CO)C[C@@H](C)[C@@H](CN(C)C(=O)Cc2ccncc2)O3)cc1,nt,3,nt,nt,nt,nt
COc1ccc(NC(=O)N2C[C@@H]3N[C@H](C2)[C@@H]3c2ccc(-c3ccc(OC)cc3)cc2)cc1,nt,93*,nt,nt,nt,nt
O=C(C[C@@H]1CC[C@@H]2[C@H](COC[C@@H](O)CN2Cc2ccc(Cl)cc2)O1)NCCc1ccccc1,nt,39,nt,nt,nt,nt
Cc1ccc(C(C(=O)NCc2ccco2)N(Cc2ccco2)C(=O)CNC(=O)c2ccco2)cc1 (stereo not given),-59,nt,16,17,2,3
O=C(CC(F)(F)F)N1C[C@H]2[C@@H](c3ccccc31)[C@H](CO)N2CC1CCOCC1,nt,9,nt,nt,nt,nt
COc1ccccc1-c1noc(CCCC(=O)N2CCOCC2)n1,nt,-27,16,-5,0,nt
O=C(O)c1cnccn1,-2,-26,1,-18,-12,-1
SMILES,LMP1 NFkB inh,PAX8 reporter,HIF-2a block,Shn3 3UTR inh,Peg3 prom inh,TRPM1 prom inh
CC(C)C[C@@H](CO)N(Cc1ccccc1)S(=O)(=O)N(Cc1ccccc1)[C@H](CO)CC(C)C,3,nt,-5,?,83*,-2
Cc1cc(C(=O)CCl)c(C)n1Cc1ccco1,17,17,26,5,62*,45
COc1cccc(C#Cc2ccc([C@H]3[C@@H](C#N)N(C(=O)c4ccccn4)[C@@H]3CO)cc2)c1,nt,76*,nt,nt,nt,nt
Cc1ccc(S(=O)(=O)/N=C2\C(=O)c3ccccc3C([O-])=C2n2cc[n+](CCC(C)C)c2)cc1,-1,nt,-30,-3,18,69*
C[C@@H]1CCCCO[C@H](CN(C)Cc2ccccc2)[C@@H](C)CN([C@@H](C)CO)C(=O)c2cc(NS(=O)(=O)c3cn(C)cn3)ccc2O1,nt,9,nt,nt,nt,nt
CCc1cccc(NC(=O)CSC2=NS(=O)(=O)c3ccccc32)c1,-40,0,-30,-26,68*,55
C[C@H]1CN([C@@H](C)CO)C(=O)c2cc(NC(=O)c3ccncc3)ccc2O[C@H]1CN(C)S(=O)(=O)c1ccc(F)cc1,nt,-2,nt,nt,nt,nt
Cc1ccc(S(=O)(=O)Nc2ccc3c(c2)C(=O)N([C@H](C)CO)C[C@@H](C)[C@H](CN(C)S(=O)(=O)c2ccc(F)cc2)OCCCC[C@@H](C)O3)cc1,nt,46,nt,nt,nt,nt
Cc1ccc(C)c(S(=O)(=O)N2CCN(C(=O)c3ccc(C)s3)CC2)c1,45*,5,20,4,21,4
O=C(NC(=S)N1CCN(c2ccccn2)CC1)c1ccco1,54*,-4,20,-10,3,4
COc1ccc(N2C(=O)CC(Sc3nc(C)cc(C)c3C#N)C2=O)cc1 (stereo not given),5,nt,-127,-25,-46,-11
CC(C)[C@H](CO)N(Cc1cccc(F)c1)c1nc(Nc2cccc(Cl)c2)c2ncn(C(C)C)c2n1,-19,14,18,6,23,9
CCC(C)(C)c1ccc(OCCCC[n+]2cccc(C)c2)c(C(C)(C)CC)c1,24,71*,32,88*,101*,98*
COC(=O)C1=C(C)N(Cc2cccc(C(F)(F)F)c2)C(=NCc2ccc(C(F)(F)F)cc2)NC1c1ccc(F)cc1 (stereo not given),nt,36,nt,nt,nt,nt
CO[C@@H]1CC[C@@H]2CCN(C)C(=O)C[C@@H](c3ccccc3)CN(C)C(=O)c3cccc(C#N)c3OC[C@@H]1O2,nt,4,nt,nt,nt,nt
C[C@@H]1CN([C@H](C)CO)C(=O)c2cc(NC(=O)CCN3CCOCC3)ccc2O[C@H]1CN(C)S(=O)(=O)c1cccs1,nt,9,nt,nt,nt,nt
CC(C)NC(=O)Nc1ccc2c(c1)C(=O)N([C@@H](C)CO)C[C@@H](C)[C@H](CN(C)C(=O)Nc1ccccc1)OCCCC[C@@H](C)O2,nt,23,nt,nt,nt,nt
N#CCCn1cc(C(=O)Nc2ccccn2)c(-c2ccccc2)n1,69*,-32,10,7,14,0
NS(=O)(=O)c1ccc(CNC(=O)c2cc(-c3cccs3)nc3ccccc23)cc1,-2,-3,1,5,31,7
CCCN1C[C@H](C)[C@@H](OC)CN(C)C(=O)c2cc(NC(=O)C3CCC3)ccc2OC[C@H]1C,nt,2,nt,nt,nt,nt
Cc1ccc(S(=O)(=O)Nc2ccc3c(c2)C(=O)N([C@H](C)CO)C[C@H](C)[C@H](CN(C)Cc2ccc(C(=O)O)cc2)OCCCC[C@H](C)O3)cc1,nt,4,nt,nt,nt,nt
Nc1nonc1-n1nnc(C(=O)N/N=C/c2cc(Cl)ccc2O)c1CN1CCCCCC1,13,51,18,66,54*,27
CCN(CC(=O)Nc1cc(Cl)ccc1C)C(=O)C1CCN(c2ncnc3sc(C)c(C)c23)CC1,11,42,11,57,66*,nt

# Bioassay records deposited in PubChem BioAssay by several laboratories.
